# Experimental data published in the supplement of paper PMC10646978.
# ± gives the standard deviation.
# Legend:
# Settings in all cases: modulator concentration 10 µM
# [1] = test system: RAW-Dual (murine macrophage reporter line); test: NF-kB reporter (SEAP) activity fold change vs agonist alone; higher = enhanced NF-kB activity
# Method in brief: (§1)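 Overnight stimulation with a PRR agonist followed pre-incubation for 1 hour at 37 °C with compound at 10 μM final. This was done in RAW-Dual murine macrophage reporter cells seeded at 50 000 per well in 384-well plates. NF-κB (SEAP, QUANTI-Blue absorbance at 620 nm) and IRF (Lucia luciferase, QUANTI-Luc luminescence) were read from the supernatant. Each reporter's fold change relative to the mean agonist-only control on the same plate was averaged over replicate plates.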
# [2] = test system: RAW-Dual (murine macrophage reporter line); test: IRF reporter (Lucia luciferase) activity fold change vs agonist alone; higher = enhanced IRF activity
# Method in brief: as §1
# [3] = test system: RAW-Dual (murine macrophage reporter line); test: viability score (confluency relative to resting cells, overnight) (fraction); higher = more viable, active = viable (0.7 or more)
# Method in brief: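 Overnight exposure to 10 μM final compound was carried out on RAW-Dual macrophages in 384-well plates. IncuCyte software generated two confluency masks over all wells imaged with IncuCyte. The viability score gives confluency in relation to resting cells. A compound met the cutoff if each mask exceeded 70% of resting cells.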
# [4] = agonist: CpG ODN 1826 0.5 ug/mL
SMILES,"NF-kB reporter [1, 4]",NF-kB reporter ([1]; agonist: LPS 0.1 ug/mL),NF-kB reporter ([1]; agonist: MPLA […]),IRF reporter ([2]; agonist: 3'3'-cGAMP 10 ug/mL),IRF reporter ([2]; agonist: LPS 0.1 ug/mL),IRF reporter ([2]; agonist: MPLA […]),viability score [3]
C=Cc1c(C)c2cc3nc(cc4[nH]c(cc5nc(cc1[nH]2)C(C)=C5CCC(=O)O)c(CCC(=O)OC)c4C)[C@@]1(C)C3=CC=C(C(=O)OC)C1C(=O)OC (some centres not stated) [Prestw-1105],0.611 ± 0.075,0.869 ± 0.069,1.17 ± 0.16,0.131 ± 0.018,0.642 ± 0.13,0.457 ± 0.16,0.669 (inactive)
O=C(CCc1ccc(O)cc1)c1c(O)cc(O)cc1OC1OC(CO)C(O)C(O)C1O (configuration not stated),1.37 ± 0.33,0.943 ± 0.047,0.963 ± 0.072,0.961 ± 0.066,0.98 ± 0.18,1.02 ± 0.14,1.01 (active)
Cc1ccc(Nc2nc(N3CCOCC3)nc(N3CCN(c4ccccc4)CC3)n2)cc1,0.454 ± 0.029,1.05 ± 0.084,1.98 ± 0.059,0.711 ± 0.027,1.4 ± 0.067,1.9 ± 0.18,0.996 (active)
CN1C(=N)NC(=O)C1=Cc1cc(Br)cc(Br)c1O,0.879 ± 0.099,0.898 ± 0.09,0.954 ± 0.04,0.96 ± 0.069,0.951 ± 0.046,1.01 ± 0.11,0.998 (active)
Cc1cccc(C)c1OCC(C)N.Cl (configuration not stated),1.17 ± 0.25,1.25 ± 0.23,0.953 ± 0.058,0.89 ± 0.061,1.33 ± 0.29,1.04 ± 0.13,0.968 (active)
C=CCNC(=O)c1cccc(Br)c1,0.781 ± 0.061,0.962 ± 0.18,0.982 ± 0.097,0.933 ± 0.044,1.11 ± 0.19,1.09 ± 0.24,1.03 (active)
O=C(NC(Cc1cc(=O)[nH]c2ccccc12)C(=O)O)c1ccc(Cl)cc1 (configuration not stated),1.4 ± 0.19,1.19 ± 0.21,0.968 ± 0.055,0.918 ± 0.03,1.32 ± 0.16,1.09 ± 0.16,0.992 (active)
Cc1cccc(N2C(=O)C(=Cc3cccc([N+](=O)[O-])c3)SC2=S)c1C,0.964 ± 0.1,1.02 ± 0.094,0.937 ± 0.06,0.853 ± 0.035,1.57 ± 0.17,1.29 ± 0.11,0.989 (active)
Cc1cc2c(C)cc[n+](CCCS(=O)(=O)[O-])c2cc1C,0.942 ± 0.078,1.05 ± 0.066,0.918 ± 0.059,0.946 ± 0.038,1.42 ± 0.09,1.3 ± 0.22,1 (active)
CC(NC(=O)C(=O)Nc1ccc(F)cc1)c1ccccc1 (configuration not stated),0.972 ± 0.074,0.984 ± 0.18,0.939 ± 0.097,0.987 ± 0.069,1.22 ± 0.21,1.28 ± 0.2,0.994 (active)
CCOC(=O)C1=C(COCCN)NC(C)=C(C(=O)OC)C1c1ccccc1Cl (configuration not stated),0.533 ± 0.055,0.899 ± 0.052,1.55 ± 0.14,1.58 ± 0.1,1.34 ± 0.12,1.13 ± 0.095,0.589 (inactive)
CC(C)NNC(=O)c1ccncc1 [Prestw-176],1.04 ± 0.078,1.06 ± 0.088,1.02 ± 0.022,1.02 ± 0.068,0.958 ± 0.083,1.01 ± 0.093,0.997 (active)
Cc1cc(/C=C/C#N)cc(C)c1Nc1ccnc(Nc2ccc(C#N)cc2)n1,0.602 ± 0.17,0.605 ± 0.044,1.3 ± 0.12,0.209 ± 0.014,0.662 ± 0.071,0.886 ± 0.13,0.985 (active)
Cc1oncc1C(=O)NCCn1nc(C(F)(F)F)cc1C1CC1,1.06 ± 0.096,1.05 ± 0.081,0.991 ± 0.067,0.972 ± 0.039,0.978 ± 0.087,0.935 ± 0.21,1 (active)
O=Cc1ccc(OCc2cccc([N+](=O)[O-])c2)c(Br)c1,0.777 ± 0.091,0.737 ± 0.057,1.09 ± 0.18,0.963 ± 0.045,1.4 ± 0.09,1.49 ± 0.12,1 (active)
CNCCCN1c2ccccc2CCc2ccccc21.Cl,0.462 ± 0.11,1.14 ± 0.11,1.54 ± 0.1,0.45 ± 0.017,1.46 ± 0.2,1.88 ± 0.19,0.951 (active)
